In the library only some 0.86% were active in any assay of this set; here they are far more common.
PGK inhibitor: T. brucei PGK inhibition; AID 602233; P07378; Potency, µM (series often up to 57.5 µM), without a hit: top-dose activity change, negative = inhibition, hits mostly inhibitors; PGK/GAPDH coupled, Kinase-Glo luminescence, 60 min; actives 0.043% (n = 380,000); note: nearly all actives have a fitted effect of over 60% in size
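Luminescent ATP detection (Kinase-Glo Plus) follows a 60-minute room-temperature incubation, with wells lacking PGK as controls. Buffer: 100 mM TEA (pH 7.6), 5 mM MgCl2, 0.01% Tween-20. Coupling enzyme GAPDH (100 nM final) supplies unstable 1,3-BPG in-well.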
RECQ1 inh: inhibitors of human RECQ1 DNA helicase; RECQ1 DNA unwinding, red fluorescence kinetic read; Potency, µM (highest dose often 57.3 µM), for the others: top-dose activity, negative = inhibition, usual class: inhibitors; actives 0.54% (n = 240,000); AID 2549;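 note: plate controls were vehicle for no effect and no enzyme for full effect; nearly all actives have a fitted effect of over 30% in size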
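50 nM RECQ1T1 preincubated 15 min with compound in Tris pH 8.0 buffer with MgCl2, DTT, Tween-20 and 2.5 ug/ml poly(dI-dC); started with 200 nM TAMRA/BHQ-2 forked duplex and 2 mM ATP. Unwinding read as fluorescence (525/598 nm), two reads 2 h apart.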
APEX1 inh: blocks human APE1 abasic DNA cleavage; actives 0.35% (n = 350,000); recombinant APE1, TAMRA/BHQ-2 abasic DNA cleavage fluorescence; Potency, µM (titrated, usually from 65.8 µM), for the others: top-dose activity change, negative = inhibition, hits mostly inhibitors;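 note: plate controls were vehicle for no effect and reference inhibitor for full effect; nearly all actives have a fitted effect of over 55% in size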
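Activity was derived from the fluorescence gain between first and third kinetic reads (60 s intervals, ex 525/em 598 nm) after 50 nM THF-abasic TAMRA/BHQ-2 duplex was added to 0.75 nM APE1 preincubated 15 min with compound.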
BLM inh: inhibitors of human Bloom syndrome helicase BLM | actives 0.2% (n = 350,000) | recombinant BLM DNA unwinding, fluorescence dequenching | Potency, µM (highest dose often 56.1 µM), for the others: top-dose activity change, negative = inhibition, actives largely listed as inhibitors | P54132;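 note: plate controls were vehicle for no effect and no enzyme for full effect; nearly all actives have a fitted effect of over 35% in size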
FEN1 inh: human FEN1 inhibition | P39748 | Recombinant FEN1 flap cleavage, fluorescence, 15 min | Potency, µM (highest dose often 114 µM), inactives show at the top dose activity change, negative = inhibition, hits mostly inhibitors | actives 0.35% (n = 390,000) | AID 588795; note: nearly all actives have a fitted effect of over 65% in size
Target sequence (P39748 whole entry, looked up): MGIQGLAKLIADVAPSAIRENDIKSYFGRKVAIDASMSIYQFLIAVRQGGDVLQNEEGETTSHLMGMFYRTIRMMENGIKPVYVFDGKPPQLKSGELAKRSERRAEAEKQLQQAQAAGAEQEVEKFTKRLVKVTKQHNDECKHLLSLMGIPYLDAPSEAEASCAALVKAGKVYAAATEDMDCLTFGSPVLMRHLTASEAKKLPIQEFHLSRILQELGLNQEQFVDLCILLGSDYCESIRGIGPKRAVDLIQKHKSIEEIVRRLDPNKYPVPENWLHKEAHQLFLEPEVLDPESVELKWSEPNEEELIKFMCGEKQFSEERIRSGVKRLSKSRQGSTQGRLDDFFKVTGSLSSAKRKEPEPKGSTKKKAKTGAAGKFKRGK
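With each library titrated from low to high concentration, compounds met 10 nM FEN1 for 15 min at room temperature before 50 nM substrate was added; readings at 0 and 15 min fed four-parameter Hill curve fits.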
GLS inhibitor: glutaminase GLS (human) inhibition | Potency, µM (doses to about 45.5 µM), for the others: at the top dose activity change, negative = inhibition, actives largely listed as inhibitors | actives 0.21% (n = 410,000) | GLS enzymatic activity, qHTS titration | O94925
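Glutamate formation by hKGA was monitored fluorometrically using coupled glutamate oxidase, HRP and Amplex Red. Substrate was added as 1 mM L-glutamine solution; incubation was 30 min at RT after an initial read.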
* = called active by the depositor; i = inactive; ? = inconclusive; · = no result given. Calls come from the whole dose curve; as a rule, active = well fitted curve in the direction sought with a large enough effect; inconclusive = small, poorly fitted or top-dose-only effect, or another doubt; inactive = no such curve, though single readings can be large; an effect the other way counts as inactive or inconclusive. Unless noted, % is set by controls: 0 for no effect and ±100 for the full control effect; potency is the fitted concentration of half-maximal effect.

SMILES	PGK inhibitor	RECQ1 inh	APEX1 inh	BLM inh	FEN1 inh	GLS inhibitor
Cc1cc([N+](C)(C)C)cc(C)c1/C=C/c1ccnc2ccccc12	·	·	·	·	22.4µM*	·
COc1cc(-c2nnc(COC(=O)c3cc(C)no3)o2)cc(OC)c1OC	-2.6%	·	-5.0%	-6.5%	2.8%	-1.4%
COc1cc(/C=C/C(=O)OCC(=O)c2ccc(OC(F)F)cc2)ccc1O	-5.0%	·	17.1%	·	-14.3%	11.2µM*
C#CCOCCOCCOCCNc1nc(N2CCN(C(=O)CCCCCCCCCCNC(=O)Cn3cc(C[C@@H](C)O)nn3)CC2)nc(N2CCN(C(=O)CCCCCCCCCCNC(=O)[C@H](CCCCN)n3cc(C[C@@H](C)CC)nn3)CC2)n1	-8.5%	·	16.9%	·	50.1µM*	?
CCN(CCCN(C)C)c1ccc(/C=C/c2ccnc3ccccc23)cc1	·	·	·	·	50.1µM*	·
COc1cc2c(NC3CCN(C)CC3)nc(N3CCCN(C)CC3)nc2cc1OCCCCCN(C)C	·	·	·	·	22.4µM*	·
O=P(O)(O)OC[C@@H](O)CO	·	·	·	·	·	0.8%
COc1cc2c(NC3CCN(C)CC3)nc(N3CCCN(C)CC3)nc2cc1OCCN(C)C	·	·	·	·	25.1µM*	·
CCOC(=O)c1sc(=S)n(-c2ccccc2)c1NC(C)=O	i	4.9%	-1.8%	-2.6%	79.4µM*	0.1%
COc1cc(C=NNC(=O)c2ccccc2-n2cccc2)ccc1O	-3.8%	·	15.8%	·	-0.7%	12.6µM*
O=C(O)Cc1ccccc1C(=O)O	0.1%	-6.3%	25.8%	-6.2%	4.9%	-2.5%
C#CCOCCOCCOCCNc1nc(N2CCN(C(=O)CCCCCCCCCCNC(=O)[C@H](CCCCN)n3cc(CCCC(=O)O)nn3)CC2)nc(N2CCN(C(=O)CCCCCCCCCCNC(=O)[C@H](CCCN=C(N)N)n3cc(C[C@@H](C)CC)nn3)CC2)n1	i	·	?	·	?	-17.7%
CN(C)c1ccc(/C=C\C=C/c2ccnc3ccccc23)cc1	·	·	·	·	50.1µM*	·
Cc1ccc(-c2nc3ncccc3o2)cc1NC(=O)COc1ccc(C(C)C)cc1	9.4%	·	·	-14.8%	12.9%	-19.7%
CC(=O)c1ccc2c(c1)C1C=CCC1C(C(=O)O)N2 (stereo unspecified)	14.1µM*	i	?	-8.2%	12.6µM*	2.51µM*
CN(C)S(=O)(=O)c1ccc2c(c1)N(CC(=O)N1CCN(c3ccc(F)cc3)CC1)CCS2	i	·	·	-2.0%	7.3%	8.1%
CCCCCCCCN1[C@@H](CC(=O)O)c2ccc(/C=C/C(=O)O)cc2S1(=O)=O	·	·	·	·	16.2%	·
CCN(CC)c1ccc(/C=C2\C(=O)c3ccc(C(=O)O)cc3C2=O)cc1	-22.1%	1.8%	?	-11.2%	39.8µM*	?
COc1cc(/C=N/Nc2ccc(S(N)(=O)=O)cc2[N+](=O)[O-])cc(OC)c1O	i	-9.0%	?	-8.7%	-9.2%	32.6%
Clc1ccc(-c2csc3ncnc(Sc4nnnn4-c4ccccc4)c23)cc1	·	·	·	·	-2.0%	·
C[N+]1(CC(=O)c2ccc(I)cc2)CCCc2ccccc21 (stereo unspecified)	·	·	·	·	-10.7%	·
Oc1ccc(/C=N/N2CCN(C3c4ccccc4-c4ccccc43)CC2)cc1O	i	-22.4%	-0.9%	-11.5%	-19.5%	11.2µM*
Cc1ccc2nccc(/C=C/c3ccc(N(C)C)cc3)c2c1	·	·	·	·	-7.7%	·
Cn1nnnc1SCC(=O)NCc1ccco1	-1.2%	-2.1%	2.4%	-4.9%	-10.9%	-7.9%
C[n+]1c2cc(N)ccc2cc2ccc(N)cc21 (tested in a mixture with another compound)	·	·	25.1µM*	·	·	·
CCN(CC)C(=O)c1ccc(Nc2nnc(-c3ccc(O)cc3)c3ccccc23)cc1	-2.3%	·	1.8%	-7.6%	-1.5%	10µM*
CCc1ccc(-c2nc(CN3CCCC(C(=O)N4CCN(c5cc(Cl)ccc5C)CC4)C3)c(C)o2)cc1 (stereo unspecified)	i	·	·	-9.6%	-22.2%	-5.4%

Compound activity deposited in PubChem by National Center for Advancing Translational Sciences (NCATS).
